In PubChem BioAssay (NCATS):
Records with an inconclusive call do not appear. The source made the active and inactive calls. The call rests on the fitted dose curve; in most records, active means well fitted inhibition curve with a large enough effect; inconclusive means small, poorly fitted or top-dose-only effect; inactive means no such curve, though single readings can be large or run the other way.

Test: Primary fluorescence-based thiol-reactive (MSTI) qHTS assay for identification of artifact compounds. (AID 1845221); further: nearly all actives have a fitted effect of over 65% in size;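 on activity change, negative = thiol reactive: thiol-reactive compounds lower the probe fluorescence signal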
Settings: MSTI thiol-reactivity probe, 1 h; series mostly up to 53.8 µM; activity change, negative = thiol reactive: at the top concentration
Description: PI: Alexander Tropsha Ph.D.
UNC Eshelman School of Pharmacy
University of North Carolina, Chapel Hill, North Carolina
Hits from high-throughput screening (HTS) of chemical libraries are often false positives due to their interference with the assay detection technology. In response to this problem, we generated the largest publicly available library of chemical liabilities and developed a free webtool to predict HTS artifacts, both of which are described herein. More specifically, we generated, curated, and integrated HTS datasets for thiol reactivity, redox activity, and luciferase (firefly and nano) activity. Using these curated datasets, we developed and validated several Quantitative Structure-Interference Relationship (QSIR) models to predict nuisance behavior. […] These models were employed for virtual profiling of the National Center for Advancing Translational Science's (NCATS) in-house library, and 256 compounds for each assay were selected for the experimental validation of nuisance behavior. The BA for these external predictions ranged from 58 to 78% for compounds within the applicability domains of the models. […] The models developed in this study, along with aggregation models previously developed by our group (SCAM Detective) were implemented in "Liability Predictor," an online tool which may be used as part of chemical library design or for triaging HTS hits. Both the models and the curated datasets are publicly available at https://liability.mml.unc.edu/.
SEQUENCE No. (e.g., 1, 2, 3, etc.); […] (e.g., Cells, Incubation, Reagent, etc.); VALUE; DESCRIPTION.
1; Reagent; 4 uL; […].
2; Compounds and control; 16 nL; Kalypsis pin tool (Wako USA) equipped with a 1536-well pin head.
4; Detection; Fluorescence, ViewLux microplate reader, 525 nm excitation, 598 nm emission.
NOTES (numbers refer to Sequence numbers above)
1. Assays determining (E)-2-(4-mercaptostyryl)-1,3,3-trimethyl-3H-indol-1-ium (MSTI) reactivity were performed as previously described in the literature with modifications for the quick identification of compounds reacting with thiol. In brief, 4 uL of MSTI or positive control Acetyl-MSTI (final concentrations of 4 uM and 4 uM, respectively) in assay buffer (2% DMSO in 1X PBS pH 7.4) was dispensed into all wells of a 1536-well assay plate (solid-bottom black plate; Greiner Bio One, Monroe, NC).
2. A Wako Pin-tool (Wako Automation, Richmond, VA) was used to transfer 16 nL of compounds (consisting of 7-plates in qHTS format, final concentration range 18.3 nM to 114 uM) or control MLS001163887 (final concentration range 1.22 nM to 40 uM).
3. Plates were centrifuged (121xg, 15 seconds) and incubated for 1 hour at room temperature protected from light.
4. Samples were read for fluorescence (Ex/Em = 525(20)/598(25) nm) on a ViewLux CCD imager (PerkinElmer). Data were normalized to Acetyl-MSTI (0% activity) and MSTI (100% activity) and the resulting percent inhibition data were fitted to a 4-parameter Hill equation using NCATS in-house software.
Potency means the concentration at half of the fitted maximal effect.

| SMILES | activity change, negative = thiol reactive | Potency |
| --- | --- | --- |
| CC(C)C(C#N)O[C@@H]1O[C@H](CO[C@@H]2O[C@@H](C)[C@H](O)[C@@H](O)[C@H]2O)[C@@H](O)[C@H](O)[C@H]1O (stereo not given in full) | 2.04% [at 25.6 µM] (inactive) | – |
| CN1CCc2nc(C(=O)N[C@@H]3C[C@@H](C(=O)N(C)C)CC[C@@H]3NC(=O)C(=O)Nc3ccc(Cl)cn3)sc2C1 | 119% (inactive) | – |
| C=CC(=O)Nc1cccc(Nc2nc(Nc3ccc(N4CCN(C(C)=O)CC4)cc3OC)ncc2C(F)(F)F)c1 | – | 2.99 µM (active) |
| COC(=O)/C=C/C12COC(C)(C)C1C(O)C(OC(C)=O)C1(C)C2CCC2(C)C(c3ccoc3)OC(=O)C3OC321 (stereo not given) | 7.03% [at 25.6 µM] (inactive) | – |
| O=C(NCc1ccc(S(=O)(=O)c2cc(F)cc(F)c2)cc1)c1ccc2nccn2c1 | 85.3% (inactive) | – |
| C[C@@H]1C(=O)O[C@H](C)[C@H]1CC(=O)[C@](C)(O)[C@H]1CC[C@@]2(O)C3=CC(=O)[C@@H]4C[C@@H](O)[C@@H](O)C[C@]4(C)C3CC[C@]12C (stereo not given in full) | -12.4% [at 25.6 µM] (inactive) | – |
| C[S+](CC[C@H](N)C(=O)[O-])C[C@H]1O[C@@H](n2cnc3c(N)ncnc32)[C@H](O)[C@@H]1O (stereo not given in full) | -4.88% (inactive) | – |
| C/C=C/C=C/[C@@H]1O[C@](O)([C@H](CC)C(=O)NC/C=C/C=C(\C)[C@@H](OC)[C@@H](C)C2OC(/C=C/C=C/C=C(\C)C(=O)c3c(O)cc[nH]c3=O)[C@H](O)[C@@H]2O)[C@H](O)[C@H](O)C1(C)C (stereo not given in full) | 44.8% [at 25.6 µM] (inactive) | – |
| COc1cc2ncnc(Nc3cccc(Cl)c3F)c2cc1OC(=O)N1CCN(C)C[C@H]1C | 12.4% (inactive) | – |
| CC1=C(CCC(C)CC(=O)O)[C@@]2(C)CCCC(C)(C)C2CC1=O (stereo not given in full) | 44.1% (inactive) | – |
| C/C=C(\C)C(=O)O[C@H]1[C@@H](O[C@]2(COC(=O)CC(C)C)O[C@H](COC(=O)C(C)CC)[C@@H](OC(C)=O)[C@@H]2O)O[C@H](COC(C)=O)[C@@H](O)[C@@H]1O (stereo not given in full) | 10.9% [at 25.6 µM] (inactive) | – |
| CC1=C2C[C@H]3O[C@@]3(C)CCC3O[C@@]3(C)C[C@@]2(O)OC1=O (stereo not given in full) | 3.75% (inactive) | – |
| CC1CCC2(OC1)OC1CC3C4CCC5C[C@@H](O[C@@H]6O[C@H](CO[C@@H]7OC[C@@H](O)[C@H](O)[C@H]7O)[C@H](O)[C@H](O)[C@H]6O)CC[C@]5(C)C4CC[C@]3(C)C1C2C (stereo not given in full) | 33.8% [at 25.6 µM] (inactive) | – |
| CON(C)C(=O)[C@H](O)[C@H](Cc1ccccc1)NC(=O)c1cc2cc(Cl)ccc2[nH]1 | 275% (inactive) | – |
| COC(=O)C1=COC(O[C@@H]2O[C@H](CO)[C@@H](O)[C@H](O)[C@H]2O)[C@H]2[C@@H]1[C@H](OC(=O)CCc1ccc(O)cc1)C[C@]2(C)O (stereo not given in full) | 6.39% [at 25.6 µM] (inactive) | – |
| NC1(C(=O)NC(CCO)c2ccc(Cl)cc2)CCN(c2ncnc3[nH]ccc23)CC1 (stereo not given) | 58.2% (inactive) | – |
| CC(=O)O[C@@H]1[C@@H](O)[C@H](O[C@H]2CC[C@]34C[C@]35CC[C@]3(C)[C@@H]([C@@]6(C)CC[C@@H](C(C)(C)O)O6)[C@@H](O)C[C@@]3(C)[C@@H]5C[C@H](O[C@@H]3O[C@H](CO)[C@@H](O)[C@H](O)[C@H]3O)[C@H]4C2(C)C)OC[C@H]1O | 40.5% (inactive) | – |
| C[C@@H]1N[C@H]2N(C1=O)c1ccccc1[C@@]2(O)C[C@@H]1C(=O)N[C@@H](C)c2nc3ccccc3c(=O)n21 | 98% [at 25.6 µM] (inactive) | – |
| CC1OC(O[C@H]2CC[C@@]3(C)C(CC[C@]4(C)C3CC=C3C5CC(C)(C)CC[C@]5(C(=O)OC5OC(CO)C(OC6OC(COC7OCC(O)C(O)C7O)C(O)C(O)C6O)C(O)C5O)CC[C@]34C)C2(C)C)C(O)C(O)C1OC1OCC(OC2OCC(O)C(O)C2O)C(O)C1O (stereo not given in full) | 94.7% [at 11.5 µM] (inactive) | – |
| C[C@@H]1O[C@@H](O[C@H]2[C@H](O[C@H]3[C@H](O[C@H]4CC[C@@]5(C)C(CC[C@]6(C)C5CC=C5[C@@H]7CC(C)(C)CC[C@]7(C(=O)O[C@@H]7O[C@H](CO)[C@@H](O[C@@H]8O[C@@H](C)[C@H](O)[C@@H](O)[C@H]8O)[C@H](O)[C@H]7O)CC[C@]56C)C4(C)C)OC[C@H](O)[C@@H]3O)O[C@H](CO)[C@@H](O)[C@@H]2O)[C@H](O)[C@H](O)[C@H]1O (stereo not given in full) | 125% [at 11.5 µM] (inactive) | – |

| SMILES | activity change, negative = thiol reactive | Potency |
| --- | --- | --- |
| CC(=O)O[C@H]1C[C@@]2(C)[C@@H](CC[C@H]3[C@@]4(C)C=CC(=O)[C@@H](C)[C@@H]4[C@H](O)C(=O)[C@@]32C)/C1=C(/CCC=C(C)C)C(=O)O | 123% [at 25.6 µM] (inactive) | – |
| O=C(Nc1ccc(S(=O)(=O)Nc2nccs2)cc1)C(c1ccccc1)c1ccccc1 | 163% (inactive) | – |
| COC(C(=O)N1Cc2[nH]nc(NC(=O)c3ccc(N4CCN(C)CC4)cc3)c2C1)c1ccccc1 (stereo not given) | 104% (inactive) | – |
| Cc1cc(C(=O)Nc2cccc(C(=O)Nc3cccc(C(F)(F)F)c3)c2)on1 | 15.5% (inactive) | – |
| COc1cc(Nc2nc3c(s2)CCCC3c2ccc(F)cc2)ccc1-n1cnc(C)c1 (stereo not given) | – | 11.9 µM (active) |
| COc1cccc(C(=O)N2CCN(C(=O)COc3cccc(C)c3)CC2)c1OC | 32.4% (inactive) | – |
| C=C1C[C@]23C[C@H]1CC[C@H]2[C@]1(C)CCC[C@@](C)(C(=O)O)[C@H]1[C@@H]3C(=O)O | 18.3% (inactive) | – |
| CC1CC2OC3(OC2C(C)(C)O)C1C1(C)CCC24CC25CCC(O[C@@H]2OC[C@@H](O)[C@H](O)[C@H]2O)C(C)(C)C5CC=C4C1(C)C3O (stereo not given in full) | 14.8% [at 25.6 µM] (inactive) | – |
| CC(=O)O[C@H]1C[C@@](O)(C(C)C)C2[C@@H](OC(=O)c3ccc(O)cc3)C[C@@]3(C)O[C@H]3C[C@]21C (stereo not given in full) | 6.01% [at 25.6 µM] (inactive) | – |
| CCCCOC(=O)NC(=O)C1c2ccccc2Oc2ccccc21 | -4.67% (inactive) | – |
| Cc1ccc(C(=O)N(CCCN)C(c2nc3cc(Cl)ccc3c(=O)n2Cc2ccccc2)C(C)C)cc1 (stereo not given) | -21.8% (inactive) | – |
| NC(=O)c1csc(C2OC(CO)C(O)C2O)n1 (stereo not given) | -2.32% (inactive) | – |
| C[C@@H]1O[C@@H](O[C@H]2[C@H](O)[C@@H](O[C@@H]3O[C@H](CO)[C@@H](O)[C@H](O[C@@H]4O[C@H](CO)[C@@H](O)[C@H](O)[C@H]4O)[C@H]3O)[C@H](O[C@H]3CC[C@@]4(C)C(=CC[C@@H]5C4CC[C@@]4(C)C5C[C@@H]5OC6(CC[C@@](C)(CO[C@@H]7O[C@H](CO)[C@@H](O)[C@H](O)[C@H]7O)O6)[C@@H](C)[C@@H]54)C3)O[C@@H]2CO)[C@H](O)[C@H](O)[C@H]1OC1OC(CO)C(O)C(O)C1O (stereo not given in full) | 23.9% [at 11.5 µM] (inactive) | – |
| COc1cc(/C=C/C(=O)O[C@H]2[C@H](O)[C@@H](CO)O[C@@]2(CO)O[C@H]2O[C@H](CO)[C@@H](O)[C@H](O)[C@H]2O)ccc1O | -0.434% [at 25.6 µM] (inactive) | – |
| CC(=O)OC1CC2C3(C)CCC(OC(=O)CC(=O)O)C(C)(C)C3CCC2(C)C2(C)CCC(C3(C)CCC(=O)O3)C12 (stereo not given) | 24.7% [at 25.6 µM] (inactive) | – |
| CC(=O)c1cc2c(cc1O)OC(C)(C)C=C2 | 4.79% (inactive) | – |
| COc1cc(/C=C/C(=O)OC[C@H]2O[C@@](CO)(O[C@H]3O[C@H](CO)[C@@H](O)[C@H](O)[C@H]3O)[C@@H](OC(=O)/C=C/c3ccc(O)c(OC)c3)[C@@H]2O)ccc1O | – | 3.54 µM (active) |
| CNS(=O)(=O)CC1CCC(N(C)c2ncnc3[nH]ccc23)CC1 (stereo not given) | -11.8% (inactive) | – |
| CCn1cc(NC(=S)Nc2cc(Cl)ccc2OC)c(C(N)=O)n1 | 93.4% (inactive) | – |
| N#Cc1ccc2[nH]cc(CCCCN3CCN(c4ccc5oc(C(N)=O)cc5c4)CC3)c2c1 | -1.35% (inactive) | – |
